# Lassa entry inh: inhibitors of Lassa virus binding or cell entry | Potency, µM (highest dose often 37.9 µM), for the others: at the top dose activity change, negative = inhibition, hits mostly inhibitors | 300,000 compounds, 1.2% hits | AID 540256 | Lassa virus pseudotype entry inhibition, cell reporter; calls by dose curve; tested in HEK293 cells; also: potency is read from the fitted curve at half-maximal effect; nearly all actives have a fitted effect of over 50% in size
# Pf growth 48h: P. falciparum growth inhibition at 48 hours (one generation); AID 504832; P. falciparum luciferase growth in erythrocytes, 48 h; Potency, µM (titrated, usually from 28.7 µM), for the others: at the top dose activity change, negative = inhibition, most hits filed as inhibitors; 310,000 compounds, 5.9% hits; also: potency is read from the fitted curve at half-maximal effect
#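 Firefly luciferase activity from engineered P. falciparum reports growth; inhibitors lower the luminescent signal. Cultures contained 2% hematocrit erythrocytes at 0.1% final parasitemia.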
# HCV inh: blocks hepatitis C virus; Potency, µM (top dose mostly 41.8 µM), inactives show at the highest dose activity change, negative = inhibition, usual class: inhibitors; AID 651820; Huh7.5.1 HCVcc-Cre infection, luciferase reporter, 44 h; 340,000 compounds, 3.4% hits; also: potency is read from the fitted curve at half-maximal effect
#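 Seed cells (1,000/well) for 4 h; treat with compound and infect with HCVcc-Cre, moi about 0.5. Incubate 44 h, then detect luciferase activity.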
# Pf growth 96h: inhibits malaria parasite growth, 96 h | P. falciparum luciferase reporter growth, 96 h | Potency, µM (top dose mostly 28.7 µM), inactives show at the highest dose activity change, negative = inhibition, hits mostly inhibitors | 320,000 compounds, 6.9% hits; also: potency is read from the fitted curve at half-maximal effect
#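 Two parasite generations (96 h, 37 C, 5% CO2) of compound exposure in infected erythrocytes (0.05% parasitemia, 2% hematocrit). Luciferase-reporter P. falciparum; decreased luminescence indicates inhibited growth, aimed at apicoplast-acting delayed death.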
# HCMV antiviral: human cytomegalovirus inhibition. 410,000 compounds, 4.5% hits. activity change, negative = inhibition, % at 57.5 µM. HFF cells, HCMV-luciferase reporter, 72 h; stronger effect = lower value; in the data active = activity change below about -60%; inconclusive = no clear call, values can overlap the other calls; inactive = above about -39%
#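 HFF cells seeded 16 h at 37C, treated with compounds, infected with luciferase-reporter HCMV at MOI 1 PFU/cell; luciferase read at 72 h post infection, normalized to buffer-only and Salinomycin controls.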
# Marburg entry inh: Marburg virus entry inhibition; Marburg virus pseudotyped entry inhibition, cell reporter; Potency, µM (series often up to 37.8 µM), for inactives: at the highest dose activity change, negative = inhibition, actives largely listed as inhibitors; 300,000 compounds, 1.8% hits; AID 540276; calls by dose curve; tested in HEK293 cells; also: potency is read from the fitted curve at half-maximal effect
# * = called active by the depositor; ? = inconclusive; · = not tested or not shown; [ ] = dose if it differs, or a comment. This is a sample that favours compounds with a hit; in the whole collection about 14% have one here. Unless noted, calls follow the shape of the dose curve; as a rule, active = well fitted inhibition curve with a large enough effect; inconclusive = small, poorly fitted or top-dose-only effect, or another doubt; inactive = no such curve, though single readings can be large or run the other way. % is scaled to controls: 0 for no effect and ±100 for the full control effect.
SMILES,Lassa entry inh,Pf growth 48h,HCV inh,Pf growth 96h,HCMV antiviral,Marburg entry inh
NS(=O)(=O)c1ccc(CCNC(=O)CN2CCN(c3cccc(Cl)c3)CC2)cc1,-18.2%,-8.9%,?,-16.0%,-88.5*,?
Cc1cc(Cn2nc(-c3ccccc3)cc2C(=O)NCc2cccs2)on1,·,?,-23.7%,?,13.8,·
CC1=C(C(=O)N2CCCC(N3CCN(c4cccc(C(F)(F)F)c4)CC3)C2)OCCO1 (stereo unspecified),-10.1%,-17.4%,-18.1%,13.1µM*,-7.8,-29.7%
CCN(CC)CCC(C)OC(c1ccccc1)c1ccccc1 (stereo unspecified),·,-18.3%,6.0%,-82.8%,-23.1,·
C=CCOC(=O)C(C(C)=O)[C@@H](NC(=O)OC)c1cccc(F)c1 (stereo partly specified),·,·,·,·,·,12.5%[14.2 µM]
Cc1ccc(OCCCC(=O)Nc2cc(Cl)ccc2-n2cncn2)cc1,-9.3%,?,?,-21.0%,8.8,?
NC(=O)c1nnn(Cc2cc(Cl)c(C(=O)c3ccc(Cl)cc3)c(Cl)c2)c1N,·,·,·,·,-91.2*,·
CCOC(=O)C1(Cc2cccc(Cl)c2)CCCN(C(=O)c2ccc(C)nc2)C1 (stereo unspecified),-28.9%,-14.4%,8.5%,14.7µM*,?,?
CN1CCC(N(C)c2nc(-c3ccc([N+](=O)[O-])cc3)nc3ccccc23)CC1,?,?,4.47µM*,1.47µM*,28.7,11.2µM*
COC(=O)[C@]12C[C@H](CC(=O)NCc3ccccc3)C(=O)N(Cc3ccccc3)C1=C[C@H](C(C)C)O[C@@H]2C1CC1,·,·,·,·,-17.0,·
Cc1ccc(/C=C(\C#N)c2nc(-c3cc4c(ccc5ccccc54)oc3=O)cs2)cc1,4.3%[46.1 µM],·,·,·,8.9,·
O=C(Nc1ccc2c(c1)OCCO2)c1cc2sccc2n1Cc1ccccc1,?,?,11.2µM*,?,?,?
O=C(COc1ccc(S(=O)(=O)NC2CCCCC2)cc1Cl)Nc1ccc2c(c1)OCO2,?,·,?,10.4µM*,-16.0,?
Cc1ccc(C)c(C(=O)C(C)Sc2nc3nn(-c4ccccc4)c(=O)c-3c3n2CCCCC3)c1 (stereo unspecified),·,?,-9.3%,9.28µM*,?,·
Cc1ccccc1C(=O)N1CCC(C(=O)Nc2ccc(S(=O)(=O)N3CCCC3)cc2)CC1,12.5%,?,-10.5%,·,-26.7,-6.4%
CN(Cc1ccccc1F)C(=O)c1ccccc1Sc1ccccc1C#N,6.1%[46.1 µM],7.7%,-7.8%,?,12.1,19.3%[46.1 µM]
CC1=NN(c2ccccc2)C(=O)/C1=C\c1cn(C)c2ccccc12,16.4%,?,?,?,61.1,-1.7%[46.1 µM]
COc1ccccc1NS(=O)(=O)c1ccc(N/N=C/c2c(C)nn(-c3ccccc3)c2N2CCCC2)c([N+](=O)[O-])c1,?,3.29µM*,?,?,-39.7,?
Cc1ccc2oc(=O)n(CCCOc3ccccc3C)c2c1,-12.3%,23.4%,-3.5%,-1.1%,-17.0,?
CC(=O)c1c(C)oc2c1cc(NS(=O)(=O)c1ccc(C(C)(C)C)cc1)c1ccccc12,-26.5%[46.1 µM],·,·,·,-16.6,·
COc1ccc(/C=C2\SC(=S)N(CCC(=O)N(CCO)c3ccccc3)C2=O)cc1OC,·,?,14.2%,39.2%,-60.1*,·
CCN1CCN(C(=O)c2sc3nc(C)nc(N4CCC(C)CC4)c3c2C)CC1,?,13.1µM*,-19.9%,?,?,24.5%
COC(=O)[C@H]1C[C@@]2(O)CN(S(=O)(=O)c3ccc(C)cc3)C[C@@]2(OC(=O)Nc2c(C)noc2C)C[C@H]1C(=O)OC,·,·,·,·,-15.2,·
O=C(NNc1cccc(Cl)n1)C(F)(F)F,26.9%[46.1 µM],11.7µM*,15.3%,2.33µM*,-1.9,-7.4%[46.1 µM]
CCC(Sc1nnc(-c2ccc(OC)cc2)c(-c2ccc(OC)cc2)n1)C(=O)Nc1cccc(OC)c1 (stereo unspecified),?,·,·,·,-12.4,·
SMILES,Lassa entry inh,Pf growth 48h,HCV inh,Pf growth 96h,HCMV antiviral,Marburg entry inh
Cc1ccc(-c2nnn(CC(=O)N(CC(=O)NC3CCCCC3)c3cccc(F)c3)n2)o1,·,?,3.5%,18.1%,-22.0,-3.2%[46.1 µM]
CCOc1ccc(NC(=O)CN(C)C(=O)CC2CCCC2)cc1OCC,·,?,-7.7%,13.1µM*,16.4,·
CN(C)c1ccc(CNc2ncc(Br)cc2Br)cc1,5.7%,44.4%,-7.8%,159.8%,-5.6,-18.9%
CN(CC(=O)Nc1c(Cl)cccc1Cl)C(=O)c1ccc(-n2cncn2)c([N+](=O)[O-])c1,5.3%,5.7%,2.5%,51.7%,-7.9,?
CC(=O)c1cc(C(=O)c2ccccc2)sc1Nc1ccccc1,3.4%,41.8%,12.6µM*,39.4%,43.7,0.0%
Cc1ccc(C)n1-c1ccc(NC(=O)c2ccccc2)cc1,?,?,-13.5%,11.7µM*,5.5,?
COC(=O)[C@@]1(Cc2ccc(F)cc2)[C@H]2c3cc(C(=O)N4CCCC4)n(Cc4ccc(C)c(F)c4F)c3C[C@H]2CN1C(=O)c1ccccc1,·,·,·,·,-27.8,·
CCn1nc(NC(=O)c2ccco2)c2cc3cc(C)ccc3nc21,-29.9%,-10.6%,?,6.6%,3.6,?
Cc1ccc(F)c(C(=O)N2CC3ON=C(c4c(F)cccc4Cl)C3C2)c1F (stereo unspecified),·,·,·,·,3.6,·
COc1ccc(CNC(=O)Cc2c(C)c3cc4c(C)coc4cc3oc2=O)cc1,-1.7%[46.1 µM],·,·,·,-16.9,4.3%[46.1 µM]
CC(=O)c1ccc(N2CCN(C(=O)Nc3ccc(C(C)C)cc3)CC2)cc1,?,?,3.16µM*,0.8%,-82.3*,3.16µM*
CCN(C[C@H]1N[C@@](C)(C(=O)OC)[C@H]2C(=O)N(C)C(=O)[C@@H]12)C(=O)Nc1ccc(OC)cc1,·,·,2.51µM*,·,45.8,·
O=C(Nc1ccc(N2CCN(c3ncccc3C(F)(F)F)CC2)nc1)c1cccs1,11.2µM*,0.37µM*,11.2µM*,2.33µM*,-86.3*,12.6µM*
CCOC(=O)c1[nH]c(C)c(C(=O)Nc2ccc3c(c2)OCCO3)c1C,-2.9%,?,?,-42.6%,-74.4*,22.4%
Cc1ccc(N2CCN(C(=O)c3ccccc3NC(=O)c3ccccc3C(=O)O)CC2)cc1,?,34.2%,21.2%,12.8%,-103.0*,10.7%
O=C(Nc1ccccc1C(=O)N1CCCCCC1)c1ccccc1,-3.7%[46.1 µM],-10.9%,14.5%,-16.4%,-64.4*,-2.4%[46.1 µM]
Cc1nnsc1C(=O)N/N=C/c1ccc(OC(F)(F)F)cc1,?,?,5.7%,10.8%,-60.5*,4.0%[46.1 µM]
COC(=O)C1C2CC3c4[nH]c5cc(OC)ccc5c4CCN3CC2CC(OC(=O)CC(C)=O)C1OC (stereo unspecified),29.8%[46.1 µM],·,-11.1%,·,-14.2,?
CC(=O)Nc1cc(C(F)(F)F)ccc1N1CCOCC1,11.6%,11.2%,23.4%,·,17.2,1.1%
COCCCNC(=O)c1cnc2sc(N3CCCCCC3)nn2c1=O,-3.9%[46.1 µM],·,·,·,17.9,·
CC(=O)NC(c1ccccc1)c1nc(-c2ccc(S(C)(=O)=O)cc2)cs1 (stereo unspecified),·,·,·,·,-11.1,·

# High-throughput results as filed in PubChem.
